This is a sample that favours compounds with a hit; in the whole collection about 1.8% have one here.
LANA-H2A inh: blockers of LANA interaction with H2A/H2B – biochemical, FP readout, HTS, primary screen; inhibition, % (no concentration beside the values); 0.6% of 320,000 active; cell-free LANA-H2A/H2B peptide, fluorescence polarization; Protein LANA1 (Human herpesvirus 8 type P (isolate GK18)), Q9QR71; AID 2629, 2010; in the data active = inhibition mostly above about 10%, no sharp cut-off; inactive = mostly below about 6.7%
VLA-4 inh: inhibition in human VLA-4 binding assay, primary screen, VLA-4 allosteric modulator project, MLPCN library, flow cytometry, VLA-4 expressing cells; Integrin alpha-4 (Homo sapiens), P13612; ligand binding flow cytometry; inhibition, % (about 7 µM as worked out from the volumes in the protocol); 0.2% of 330,000 active; AID 2557, 2010
PKD1 inh: inhibitors of human PKD1 kinase, biochemical, fluorescence polarization | Serine/threonine-protein kinase D1 (Homo sapiens), Q15139 | inhibition, % (concentration not given with the values) | AID 797, 2007 | 0.056% of 200,000 active | PKD1 kinase fluorescence polarization assay
DSG3 Ab inh: inhibitors of pemphigus antibody binding to DSG3, primary screen, biochemical, bead-based, flow cytometry, scFv-GFP. Desmoglein-3 (Homo sapiens), P32926. DSG3-coupled beads, scFv-anti-DSG3-GFP binding; active compounds read low. binding (percent of control), % at 10 µM. 0.48% of 310,000 active. AID 588358, 2011;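 active = binding more than 3 SD below its plate's average and above zero; inconclusive = below that plate limit but binding exactly zero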;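 note: hits lower antibody fragment binding to DSG3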
HDAC3 inhib: HDAC3 deacetylase inhibitors, primary screen, biochemical, fluorescence, cell-free homogeneous; 0.15% of 320,000 active; Histone deacetylase 3 (Homo sapiens), O15379; recombinant HDAC3, fluorogenic peptide/trypsin coupled; AID 2718, 2010; inhibition, % at 8.3 µM; in the data active = inhibition above about 26%, passing the limit was not always enough; inconclusive = no clear call, values can overlap the other calls
GRK2 aptamer HTS: compounds blocking aptamer binding on GRK2 – biochemical, human GRK2, bead flow cytometry, HTS, primary screen; inhibition of aptamer binding, % at 10 µM; 0.59% of 330,000 active; Beta-adrenergic receptor kinase 1 (Homo sapiens), P25098; FAM-aptamer displacement from GRK2;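 active = inhibition of aptamer binding above 40%, roughly 3 SD of noise, on plates passing a quality check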;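 note: median bead fluorescence of bound FAM aptamer so fluorescent compounds give negative values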
Target sequence (P25098 whole entry, looked up): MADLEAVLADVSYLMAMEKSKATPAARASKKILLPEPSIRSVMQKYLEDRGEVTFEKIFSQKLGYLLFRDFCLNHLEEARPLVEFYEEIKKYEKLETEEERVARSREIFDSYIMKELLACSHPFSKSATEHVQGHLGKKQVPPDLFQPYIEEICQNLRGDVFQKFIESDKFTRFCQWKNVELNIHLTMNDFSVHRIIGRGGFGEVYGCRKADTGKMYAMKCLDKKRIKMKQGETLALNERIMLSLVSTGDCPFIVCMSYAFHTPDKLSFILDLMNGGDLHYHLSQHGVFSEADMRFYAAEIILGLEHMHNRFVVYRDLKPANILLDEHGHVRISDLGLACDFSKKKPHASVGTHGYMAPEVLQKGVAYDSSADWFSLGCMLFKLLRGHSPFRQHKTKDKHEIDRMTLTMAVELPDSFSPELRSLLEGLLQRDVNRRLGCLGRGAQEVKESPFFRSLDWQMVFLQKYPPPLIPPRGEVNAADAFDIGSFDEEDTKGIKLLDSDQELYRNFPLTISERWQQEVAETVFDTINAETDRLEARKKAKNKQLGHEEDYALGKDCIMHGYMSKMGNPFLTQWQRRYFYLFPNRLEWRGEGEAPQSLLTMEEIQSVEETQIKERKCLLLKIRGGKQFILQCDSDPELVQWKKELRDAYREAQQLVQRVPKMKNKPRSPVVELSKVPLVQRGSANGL
GRK2 inh confirm: GRK2 aptamer-displacing inhibitors, retest, confirmation, biochemical, cherry pick 1, bead flow cytometry | shares compounds with GRK2 aptamer HTS | bead-bound GRK2, FAM-aptamer displacement | aptamer displacement, % at 10 µM | 4% of 2,000 active;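 active = aptamer displacement above 40%, near three times the noise of non-fluorescent compounds, on plates passing quality checks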;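 note: negative values mostly reflect intrinsic compound fluorescence rather than true enhancement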
Aptamer quench SP: quenches fluorescent RNA aptamer, GRK2 hit artifact | fluorescence response (% of DMSO), % at 10 µM | Carboxyfluorescein RNA aptamer on beads, flow cytometry quenching; active compounds read low | shares compounds with GRK2 aptamer HTS | 2,000 tested, under 10 active | AID 504580;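 active = compounds that quench the bead-bound fluorescent RNA probe, cutting fluorescence to under half of the solvent control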;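 note: counterscreen run without GRK2 so only probe quenching by compound is measured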
GRK2 confirm 2: GRK2 aptamer-displacing inhibitors, hit retest, confirmation, biochemical, cherry pick 2, bead flow cytometry; 360 tested, under 10 active; bead-bound GRK2, FAM-aptamer displacement; inhibition of aptamer binding, % at 10 µM; shares compounds with GRK2 aptamer HTS;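 active = inhibition of aptamer binding above 40%, about triple the noise seen with nonglowing compounds, on plates passing quality control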;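 note: negative values mostly come from compounds that fluoresce themselves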
FAM quench SP: counter-screen for GRK2 binding hits: quenchers of fluorescent RNA aptamer; shares compounds with GRK2 aptamer HTS; carboxyfluorescein RNA aptamer beads, flow cytometry quenching; active compounds read low; fluorescence response vs DMSO, % at 10 µM; 360 tested, under 10 active;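 active = response vs DMSO under 50%, meaning signal dropped by over half, treated as fluorescence quencher; inconclusive = no clear call, values can overlap the other calls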;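 note: labelled aptamer on streptavidin beads without GRK2 as a quench counter-screen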
Numbers stand for hits; 0 = inactive; ? = inconclusive; - = no result given. Cut-off read from the data, not from the text of the source, unless noted: active = inhibition above about 50%; inactive = the rest.

SMILES	LANA-H2A inh	VLA-4 inh	PKD1 inh	DSG3 Ab inh	HDAC3 inhib	GRK2 aptamer HTS	GRK2 inh confirm	Aptamer quench SP	others
Cc1ccc(OCCCCNC(C)c2ccccc2)c(C)c1 (stereo unspecified)	0	0	-	0	0	0	-	-
COc1ccc(N2CCN(C(=O)c3cccc(NC4=NC5CS(=O)(=O)CC5S4)c3)CC2)cc1 (stereo unspecified)	0	0	-	0	0	0	-	-
CC(=O)NS(=O)(=O)c1cccnc1Nc1ccc(Cl)c(Cl)c1	0	0	0	0	0	83	0	0
CSc1c(CC(=O)Nc2ccccc2C(F)(F)F)n(Cc2ccccc2)c2ccccc12	0	0	0	0	0	100	-	-	GRK2 confirm 2=0;FAM quench SP=0
Cc1nnc(Nc2ccc(C(=O)NCCO)cc2)c2ccccc12	0	0	0	0	0	49	0	0
C/C(=N\NC(=O)c1ccc(=O)[nH]n1)c1cccnc1	0	0	0	0	0	0	-	-
CCOc1ccc(C(=O)NCC(=O)NCCCSc2ccccc2)cc1OCC	0	0	-	0	0	0	-	-
Cc1cc(S(=O)(=O)N2CCCCC2CCNC(=O)C(=O)NCc2cccnc2)ccc1F (stereo unspecified)	0	0	-	0	-	100	0	0
O=C(Cc1ccc(NC(=O)C2CCN(C(=O)C3CC3)CC2)cc1)Nc1cccc(C(=O)N2CCCCC2)c1	-	-	-	0	-	-	-	-
CC(C)c1nnc(NC(=O)CCS(=O)(=O)c2ccccc2)s1	0	0	-	0	0	0	0	0
O=c1ncn(-c2ccc(F)cc2)c2ncccc12	0	0	0	0	0	0	-	-
Cc1ccc(-c2nnc3ccc(SCC(=O)NCc4ccco4)nn23)cc1	0	0	0	0	0	0	-	-
O=C(NCc1cccnc1)C1CCCN(Cc2cnn(-c3ccccc3)c2-n2cccc2)C1 (stereo unspecified)	0	0	0	0	0	0	0	0
COc1ccc(C(CC(=O)N2CCOCC2)c2c(OC)cc(OC)c3c(-c4ccccc4)cc(=O)oc23)cc1 (stereo unspecified)	0	0	-	0	0	48.0	0	0
CC1(C)Cc2c(sc(NC(=O)COc3cccc4ccccc34)c2C#N)C(C)(C)N1	0	0	-	0	0	63.0	0	0
Cn1cc(C(=O)c2ccc(Cl)cc2Cl)cc1C(=O)N/N=C(\N)COc1ccccc1	0	0	0	-	0	58.0	0	0
Cc1ccc2[nH]c(-c3ccccc3)c(CN(C)C)c(=O)c2c1	0	0	0	0	0	0	0	0
CCN(CC)S(=O)(=O)c1ccc(C(=O)OC2CCCCC2CN(C)C)cc1 (stereo unspecified)	0	0	0	0	0	70.0	0	0
O=C(Cc1ccccc1)Nc1ccc(NC(=O)c2ccccc2)nc1	0	0	-	0	0	41	-	-	GRK2 confirm 2=0;FAM quench SP=0
COc1cccc(NC(=O)CNC(=O)Cn2cnc3sc(C)c(C)c3c2=O)c1	0	0	-	0	0	0	-	-
O=C(NCc1ccccc1)c1cccc(NC(=O)c2ccccc2)c1	-	-	-	0	-	-	0	0
Cc1c(-c2ccncc2)oc2ccc(Br)cc2c1=O	0	0	0	-	0	0	-	-
Cc1cc(NC(=O)Nc2ccc3c(ccn3C)c2)sn1	0	0	-	0	0	0	0	0
COc1ccc(N2CCN(Cc3nc4cc(Cl)ccc4c(=O)[nH]3)CC2)cc1	0	0	0	0	0	0	-	-	GRK2 confirm 2=0;FAM quench SP=0
CC(C)(C)c1ccc(C(=O)NCCN2CCOCC2)cc1	0	0	-	0	0	0	-	-
SMILES	LANA-H2A inh	VLA-4 inh	PKD1 inh	DSG3 Ab inh	HDAC3 inhib	GRK2 aptamer HTS	GRK2 inh confirm	Aptamer quench SP	others
O=C(NCc1ccco1)c1c2c(nc3ccccc13)CCC2	0	0	0	0	0	0	-	-	GRK2 confirm 2=0;FAM quench SP=0
CC(=O)c1ccc(NC(=O)c2cccc(N3C(=O)c4ccccc4C3=O)c2)cc1	0	0	-	0	0	48	-	-	GRK2 confirm 2=0;FAM quench SP=0
COc1cc(NC(=O)COc2cc(C)cc3oc(=O)cc(C)c23)cc(OC)c1OC	-	-	-	0	-	-	-	-
CC(C)(O)C1CC[C@@](C)([C@@H]2CC[C@]3(C)[C@H]2[C@H](O)CC2[C@@]4(C)CCC(O)C(C)(C)C4C(OC4OC(CO)C(O)C(O)C4O[C@@H]4OCC(O)C(O)C4O)C[C@]23C)O1 (stereo partly specified)	0	0	-	0	0	0	0	0
Cc1cc(C)cc(C(=O)N2CCN(c3ccccn3)CC2)c1	0	0	0	0	0	0	0	0
COc1cc2c3c(c1OC)C1(C=CC(=O)C=C1)CC3N(C(=O)c1ccccc1)CC2 (stereo unspecified)	0	-	0	0	0	70	0	0
Cc1ccc2c(c1)c1nnc(SCC(=O)N3CCN(c4ccc(F)cc4)CC3)nc1n2CC(=O)O	0	0	0	0	0	100	-	-	GRK2 confirm 2=0;FAM quench SP=0
CCN(CCCNC(=O)Cn1ncc2c([nH]c3ccc(C)cc32)c1=O)c1cccc(C)c1	0	0	-	-	0	0	0	0
Cn1cc(C(=O)c2ccc(Cl)cc2Cl)cc1C(=O)N/N=C(\N)COc1ccc(Cl)cc1	0	0	-	0	0	0	-	-
CCC(CO)Nc1ccc(-c2n[nH]c(=O)c3ccccc23)cc1[N+](=O)[O-] (stereo unspecified)	0	0	-	0	0	60.0	-	-	GRK2 confirm 2=0;FAM quench SP=0
O=C(Nc1ccc(F)cc1)c1cc2cc(Cl)ccc2[nH]1	0	0	-	0	0	58	-	-	GRK2 confirm 2=0;FAM quench SP=0
CCC(C)(C)n1nnnc1C(c1ccc2ncccc2c1)N1CCN(c2nc3ccccc3s2)CC1 (stereo unspecified)	0	0	0	0	0	0	0	0
CC(=O)Nc1ccc(S(=O)(=O)Oc2cccc(N3C(=O)C4CCCCC4C3=O)c2)cc1 (stereo unspecified)	0	0	0	0	0	0	-	-
CSc1ccc(S(=O)(=O)NCc2ccc(C)cc2)cc1	0	0	0	0	0	71	0	0
CCCCN(CCCC)CCNC(=O)CSCc1ccc(C)cc1	0	0	0	0	0	0	-	-
COc1ccc(SCC(=O)Nc2ccccc2Cl)cc1	0	0	0	0	0	65	-	-	GRK2 confirm 2=0;FAM quench SP=0
Cc1ccc([N+](=O)[O-])cc1NC(=S)NC(=O)c1cccs1	0	0	0	0	0	62.0	-	-	GRK2 confirm 2=0;FAM quench SP=0
CC(Oc1cccnc1[N+](=O)[O-])C(=O)N1CCc2ccccc21 (stereo unspecified)	0	0	-	0	0	0	0	0
